This is an account of results in PubChem BioAssay (NCI).

Structures are written as SMILES. Compounds without any hit were thinned out: in the full panel of roughly 83,000, 20% have a hit.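 Single-dose data. Exposure time 48 hours. Values below 10 considered active.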 A number with no mark means an inactive call. Calls of active or inactive are those of the source.

One assay concerns NCI-H522 lung. As to the kind of experiment: NCI-60 one-dose screen, 48 h (100 = growth as untreated, 0 = no growth, -100 = all killed). The following applies: 10 µM unless noted.
On to `COc1cc(C2CC(c3ccccc3)=NN2C=O)ccc1Oc1ccnc2cc(Cl)ccc12` (stereo not drawn), for which the growth was 42.7%.

For the compound `NC(N)=N/N=C/c1ccc(Cl)cc1`, the growth was 79.9%.

Consider `O=c1c2cc(Cl)ccc2oc2ccc(OCCCCCN3CCCCC3)cc12`, for which the growth is 36.2%.

Regarding `COc1cc(Cl)cc(-c2nn(C(=O)NCCN3CCOCC3)cc2-c2ccncc2)c1`, the growth is 18.3%.

For the compound `COc1ccc2nc3ccccc3c(NCc3ccc(Cl)cc3)c2c1`, the growth is 34.7%.

For the compound `CN1C(=O)N(C)C2C1NN=c1s/c(=C\c3ccc(C(F)(F)F)cc3)c(=O)n12` (stereo not drawn), the growth was 2.74% (active).

As to `C=C1C(=O)O[C@H]2[C@H]1CC/C(COC(=O)NCc1cn(C)c3ccccc13)=C\CC[C@@]1(C)O[C@@H]21`, the growth is -80.2% (active).

On to `c1csc(-c2cnc3nonc3n2)c1`, for which the growth is 70.7%.

As to `Nc1nc(NC2CC2)cc(-c2cccc(Cl)c2Cl)n1`, the growth was 3.95% (active).

In another assay the test system is A549/ATCC NSCLC. The assay is described as above. Particulars: 10 µM unless noted.
Consider `O=C1/C(=C/c2ccccc2)SC(=Nc2ccccc2)N1Nc1ccccc1`, for which the growth is 15.5%.

Regarding `COc1cnc2c(c1)C(=O)c1c-2n(CCCNC(C)C)c(=O)c2cc(Cl)ccc12`, the growth is -84% (active).

`CCSCC1CC(O)(c2ccccc2)C(c2ccccc2)C(c2ccc(F)cc2)O1` (stereo not drawn): the growth was 3.27% (active).

For `CN1C(=O)C(C2=NNC(c3ccccc3C(=O)O)C2)C(=O)N(C)C1=O` (stereo not drawn), the growth was 98.6%.

For `NC(N)=NC1CCCCC1`, the growth is 94.1%.

For `COc1ccc(C(=O)OC2C(OC3C(O)COC(O[C@H]4C[C@H]5[C@@H]6CC=C7C[C@@H](O)CC[C@]7(C)[C@H]6CC[C@]5(C)[C@H]4[C@H](C)C(=O)CCC(C)C)C3OC(C)=O)OCC(O)C2O)cc1` (stereo partly drawn), the growth was -14.3% (active).

`CC(C)(C)c1ccc(OC(=O)Nc2ccccc2)cc1`: the growth was 99.3%.

Consider `CN1C2CCC1/C(=C\c1ccc(F)cc1)C(=O)/C2=C/c1ccc(F)cc1`, for which the growth is 36.6%.

Consider `CCCCOC(=O)c1cc(O)c(O)c(O)c1`, for which the growth is 64.7%.

As to `CCOC(=O)C1OC2(CCCC2)OC1C(=O)OCC` (stereo not drawn), the growth was 102%.

In the case of `O=C(Nc1cccc(-n2ccc3c(NC(=O)c4ccccc4)nccc32)c1)c1ccc(N2CCOCC2)c(C(F)(F)F)c1`, the growth is 8.39% (active).

Take `CCN(CC)CCCC(C)Nc1c(-c2ccccc2)cnc2cc(Cl)ccc12` (stereo not drawn): the growth was 57.1%.

`O=C1C=CN2C(=O)CC=CC2[C@@H]1O` (stereo partly drawn): the growth is 108%.

`CC(=O)O[C@@H]1CC2C(C)(C)CCCC2(C)C2=C1C(=O)C(C(C)C)=CC2=O` (stereo partly drawn): the growth is -35% (active).

With `O=C(Nc1ccc(-n2ccc3c(NC(=O)c4ccccc4)nccc32)cc1)c1ccc(N2CCOCC2)c(C(F)(F)F)c1`, the growth is 6.91% (active).

`COc1cc(/C=C/c2cc(/C=C/c3ccc(O)c(OC)c3)n(C(=O)Nc3ccc(F)c(Cl)c3)n2)ccc1O`: the growth is 5.9% (active).

On to `COc1cc(OC)c2sc(-c3ccc(-n4cncc4-c4ccc(OC)c(N)c4)cc3)nc2c1`, for which the growth is 62.7%.

On to `COc1ccc(C2=NNC(c3ccc(Oc4nc5c(c(=O)n(C)c(=O)n5C)n4C)c(OC)c3)C2)cc1` (stereo not drawn), for which the growth was 90.5%.

As for `NS(=O)(=O)c1ccc(CCn2c(SCC(=O)N/N=C/c3cccnc3)nc3ccccc3c2=O)cc1`, the growth was 97.3%.

Consider `O=C(NNC(=O)c1cccc(Cl)c1)c1ccccc1`, for which the growth is 97.6%.

As to `N=c1nc(N2CCCCC2)cc(N)n1O`, the growth was 103%.

For `Cc1ccc(C)c(NC(=O)c2sc3c(=O)[nH]cnc3c2C)c1`, the growth was 74.6%.

In the case of `C=CCOC(=O)C1=C(C)NC2=C(C(=O)CCC2)C1c1ccc(F)cc1` (stereo not drawn), the growth was 97.3%.

For `COc1ccc(-c2cnc(-c3ccncc3-c3cccc(OC)c3)o2)cc1`, the growth is 30.7%.

In the case of `O=C(Nc1ccncc1)C(=O)c1cn(S(=O)(=O)c2cccc(Cl)c2F)c2ccccc12`, the growth is 82.8%.

Consider `Cc1ccccc1Nc1n[nH]c(Cc2ccccc2)n1`, for which the growth was 100%.

For `Oc1ccccc1-c1nnc(COc2ccc(Cl)cc2Cl)o1`, the growth is 54.5%.

Turning to `CS(=O)(=O)c1ccc(C(=O)N/N=C/c2ccccc2O)cc1`, the growth is 38.8%.

`CCCCCCCCCCCCCCCCCC(=O)OCCCCCCCCCCCCC`: the growth is 99.5%.

For `COc1cc(C2CC(c3ccc(C)cc3)=NN2C=O)ccc1Oc1nc2c(c(=O)n(C)c(=O)n2C)n1C` (stereo not drawn), the growth was 52%.

For the compound `COc1cc(C2CC(c3ccccc3)=NN2C=O)ccc1Oc1ccnc2cc(Cl)ccc12` (stereo not drawn), the growth was 56%.

As to `NC(N)=N/N=C/c1ccc(Cl)cc1`, the growth was 92.1%.

For the compound `O=c1c2cc(Cl)ccc2oc2ccc(OCCCCCN3CCCCC3)cc12`, the growth is 32.3%.

Consider `COc1cc(Cl)cc(-c2nn(C(=O)NCCN3CCOCC3)cc2-c2ccncc2)c1`, for which the growth is 60.7%.

Take `COc1ccc2nc3ccccc3c(NCc3ccc(Cl)cc3)c2c1`: the growth was 23.6%.

Take `CN1C(=O)N(C)C2C1NN=c1s/c(=C\c3ccc(C(F)(F)F)cc3)c(=O)n12` (stereo not drawn): the growth is 31.9%.

In the case of `C=C1C(=O)O[C@H]2[C@H]1CC/C(COC(=O)NCc1cn(C)c3ccccc13)=C\CC[C@@]1(C)O[C@@H]21`, the growth was 21%.

For `c1csc(-c2cnc3nonc3n2)c1`, the growth is 94.2%.

In the case of `Nc1nc(NC2CC2)cc(-c2cccc(Cl)c2Cl)n1`, the growth was 32.6%.
